According to PubChem BioAssay:
Active and inactive are the calls of the source. Unless noted, the rule behind the calls is not given here.

Assays:
[1] = A549 cell viability effects, profiling panel, calcein-AM fluorescence, 48 h, basal (AID 1162); conditions: higher = more signal; note: test concentration not given here
[2] = adipocyte viability effects, profiling panel, cell-based, 3T3-L1 adipocytes, calcein-AM fluorescence, 48 h, basal (AID 1163); conditions: 3T3-L1 adipocytes viability, higher = more signal; note: test concentration not given here
[3] = HepG2 cell viability effects, profiling panel, calcein-AM fluorescence, 48 h, basal (AID 1164); conditions: higher = more signal; note: test concentration not given here
[4] = MM1S cell viability effects, profiling panel, calcein-AM fluorescence, 48 h, basal (AID 1165); conditions: higher = more signal;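 note: viability of MM1S multiple myeloma cells under basal unstimulated conditions; test concentration not given here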
[5] = basal RPMI8226 viability, no added stimulus, profiling panel, cell-based, calcein-AM fluorescence, 48 h, PK04 Diversity Set (AID 1166); conditions: RPMI8226 myeloma viability, higher = more signal;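 note: cells grown under basal conditions without added stimulus; test concentration not given here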
[6] = basal HepG2 mitochondrial membrane potential changes, profiling panel, cell-based, JC-1 fluorescence, 24 h, 100 nL compound (AID 1167); conditions: higher = more signal; note: test concentration not given here
[7] = basal 3T3-L1 adipocyte mitochondrial potential changes, profiling panel, cell-based, JC-1 fluorescence, 3T3-L1 adipocytes, 24 h, 100 nL compound (AID 1168); conditions: JC-1 mitochondrial fluorescence, higher = more signal, called active from +8 up or from −8 down; note: test concentration not given here
[8] = basal RPMI8226 mitochondrial membrane potential changes, profiling panel, cell-based, JC-1 fluorescence, 24 h, 100 nL compound (AID 1169); conditions: RPMI8226 myeloma, JC-1 mitochondrial potential fluorescence, higher = more signal; note: test concentration not given here
[9] = basal MM1S mitochondrial membrane potential changes, profiling panel, cell-based, JC-1 fluorescence, 24 h, 100 nL compound (AID 1170); conditions: higher = more signal; note: test concentration not given here
[10] = A549 lung cancer cell viability effects, profiling panel, resazurin fluorescence, 24 h, PK04 Diversity Set (AID 1171); conditions: higher = more signal, called active from +8 up or from −8 down; note: test concentration not given here
[11] = HepG2 liver cancer cell viability effects, profiling panel, resazurin fluorescence, 24 h, PK04 Diversity Set (AID 1172); conditions: higher = more signal; note: test concentration not given here
[12] = basal S. cerevisiae growth modulation, no modifier, primary screen, OD600, strain BY4716, 24 h, basal condition (AID 1173); conditions: OD600, 24 h, higher = more signal, called active from +8 up or from −8 down
[13] = MM1S myeloma cell viability, profiling panel, resazurin fluorescence, basal, 24 h, PK04 Diversity Set (AID 1174); conditions: higher = more signal, called active from +8 up or from −8 down;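 note: MM1S multiple myeloma cell line; test concentration not given here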
[14] = biological target: Dihydroorotate dehydrogenase (quinone), mitochondrial (Plasmodium falciparum (isolate 3D7)) (UniProt Q08210); experiment: PfDHODH enzyme inhibitors, primary screen, biochemical, C-terminal His tag, absorbance 600 nm (AID 1175); conditions: DCIP absorbance 600 nm, higher = more signal, called active from +8 up or from −8 down;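 note: recombinant parasite enzyme with a five histidine tag at its C terminus; test concentration not given here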
Chain of Dihydroorotate dehydrogenase (quinone), mitochondrial (Plasmodium falciparum (isolate 3D7)) (Q08210 whole entry, looked up): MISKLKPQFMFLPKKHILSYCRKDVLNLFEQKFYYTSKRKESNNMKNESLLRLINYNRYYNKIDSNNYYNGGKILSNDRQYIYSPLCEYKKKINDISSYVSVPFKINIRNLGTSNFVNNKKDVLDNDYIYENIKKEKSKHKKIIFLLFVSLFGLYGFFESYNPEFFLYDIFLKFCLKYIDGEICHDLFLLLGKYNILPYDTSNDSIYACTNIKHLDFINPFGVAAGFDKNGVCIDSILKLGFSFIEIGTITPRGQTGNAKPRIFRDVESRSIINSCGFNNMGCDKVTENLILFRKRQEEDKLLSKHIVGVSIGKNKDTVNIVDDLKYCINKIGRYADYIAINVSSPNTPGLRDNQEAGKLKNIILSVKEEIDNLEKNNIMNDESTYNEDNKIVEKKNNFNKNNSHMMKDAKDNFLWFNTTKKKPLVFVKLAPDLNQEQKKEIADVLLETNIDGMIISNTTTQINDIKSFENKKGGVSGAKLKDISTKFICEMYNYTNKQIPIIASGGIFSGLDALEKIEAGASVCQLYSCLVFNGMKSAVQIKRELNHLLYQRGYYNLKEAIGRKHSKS

[15] = P. aeruginosa biofilm formation inhibitors, primary screen, strain PAO1, LB-PBS medium, absorbance 600 nm (AID 1176); note: test concentration not given here; conditions: P. aeruginosa PAO1 growth/biofilm, A600, 12 h; higher = more signal
[16] = S. cerevisiae RM11-1a growth modifiers, primary screen, strain RM11-1a, OD600, basal, 24 h (AID 1177); conditions: OD600, 24 h, higher = more signal, called active from +8 up or from −8 down;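 note: cultures grown under basal conditions with no added stressor; test concentration not given here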
[17] = E. coli acrAB mutant growth effects, primary screen, E. coli filamentation inducers, strain DRC39, OD650, 24 h (AID 1178); conditions: higher = more signal, called active from +8 up or from −8 down;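 note: growth measured as culture turbidity by optical density at 650 nm; test concentration not given here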
[18] = E. coli acrAB mutant growth effects, primary screen, E. coli filamentation inducers, strain DRC39, OD650, 48 h (AID 1179);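 note: screen aims at cell division blockers that make cells filament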; conditions: E. coli DRC39 delta-acrAB growth, higher = more signal, called active from +8 up or from −8 down
[19] = RPMI8226 myeloma cell viability, profiling panel, resazurin fluorescence, basal, 24 h, PK04 Diversity Set (AID 1180); conditions: higher = more signal;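 note: RPMI8826 multiple myeloma cell line at 5000 cells per well; test concentration not given here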
[20] = biological target: E3 ubiquitin-protein ligase XIAP (Homo sapiens) (UniProt P98170); experiment: XIAP binders, primary screen, biophysical, small-molecule microarray, fluorescence 635 nm (AID 1181); conditions: small-molecule microarray binding, higher = more signal;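 note: score merges 667 nm emission and signal to noise over triplicate slides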
Chain of E3 ubiquitin-protein ligase XIAP (Homo sapiens) (P98170 whole entry, looked up): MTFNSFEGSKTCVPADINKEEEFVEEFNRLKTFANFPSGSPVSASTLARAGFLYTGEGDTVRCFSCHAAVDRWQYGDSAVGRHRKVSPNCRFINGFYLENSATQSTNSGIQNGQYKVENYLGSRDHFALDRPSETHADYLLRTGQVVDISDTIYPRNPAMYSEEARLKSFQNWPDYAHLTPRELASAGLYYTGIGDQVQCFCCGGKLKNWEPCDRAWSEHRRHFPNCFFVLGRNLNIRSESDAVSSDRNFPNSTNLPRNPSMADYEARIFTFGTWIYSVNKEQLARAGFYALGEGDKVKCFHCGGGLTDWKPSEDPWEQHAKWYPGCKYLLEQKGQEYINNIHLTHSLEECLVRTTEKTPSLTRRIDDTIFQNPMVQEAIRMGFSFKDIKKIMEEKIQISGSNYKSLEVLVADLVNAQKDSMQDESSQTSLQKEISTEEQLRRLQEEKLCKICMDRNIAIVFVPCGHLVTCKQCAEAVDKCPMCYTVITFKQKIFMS

SMILES	z-score [1]	z-score [2]	z-score [3]	z-score [4]	z-score [5]	z-score [6]	z-score [7]	z-score [8]	z-score [9]	z-score [10]	z-score [11]	z-score [12]	z-score [13]	composite z-score [14]	z-score [15]	z-score [16]	z-score [17]	z-score [18]	z-score [19]	composite z-score [20]
Cc1ccc(S(=O)(=O)N[C@@H]2COC(=O)[C@@H](C)COC(=O)CC=C[C@H]2C)cc1	-0.168	0.996	0.617	0.0281	0.587	0.0622	-0.396 (inactive)	0.62	0.743	0.0709 (inactive)	0.0896	0.426 (inactive)	0.258 (inactive)	0.264 (inactive)	-0.413 (inactive)	1.02 (inactive)	0.155 (inactive)	-0.73 (inactive)	-0.0722	0.214
CC(C)CON=C1C[C@@H](O)[C@@H](O)[C@@H]2[C@@H]3C(=O)N(c4ccc(F)cc4F)C(=O)[C@@H]3CC[C@H]12	0.0042	-0.934	-0.222	0.597	-0.567	0.861	-0.131 (inactive)	0.541	-1	0.495 (inactive)	0.806	-0.406 (inactive)	0.686 (inactive)	-0.223 (inactive)	0.246 (inactive)	-0.554 (inactive)	0.404 (inactive)	-0.382 (inactive)	0.17	-0.138
CCOC(=O)CCN1C(=O)[C@H]2[C@H]3[C@H](O)[C@H](O)CC(=NOCc4ccccc4)[C@H]3CC[C@H]2C1=O	0.14	-1.08	-0.416	0.0807	-0.273	0.239	0.392 (inactive)	-0.508	-1.22	-0.553 (inactive)	-0.436	0.556 (inactive)	-1.34 (inactive)	0.461 (inactive)	0.365 (inactive)	0.632 (inactive)	0.955 (inactive)	1.08 (inactive)	-0.775	0.012
CCc1cc2c(nc1CC)CCN(CCC(C)=NOC[C@H]1O[C@H](c3ccccc3)C=C[C@@H]1Oc1ccc(OC)cc1)C2	-0.67	0.765	-0.106	-2.03	-2.35	5.61	-1.1 (inactive)	-0.0846	0.0581	0.364 (inactive)	0.0523	-1.75 (inactive)	0.22 (inactive)	-3.81 (inactive)	-0.197 (inactive)	-0.409 (inactive)	-1.58 (inactive)	-1.43 (inactive)	0.218	-0.23
Cc1ccc(S(=O)(=O)n2c3ccccc3c3nnc(C(=O)c4ccccc4)nc32)cc1	1.8	0.294	-0.284	-0.377	0.271	-2.96	0.839 (inactive)	-0.248	-0.956	-0.721 (inactive)	-0.148	-0.586 (inactive)	-0.508 (inactive)	-1.1 (inactive)	0.523 (inactive)	0.151 (inactive)	1.04 (inactive)	0.0979 (inactive)	-0.222	-0.256
CC(=O)OC[C@H]1O[C@H](CCON=C2[C@H]3CCn4c(=O)n(-c5ccccc5)c(=O)n4[C@H]3[C@H](O)[C@@H]3O[C@H]23)C=C[C@@H]1OC(C)=O	0.0488	-1.08	0.254	-0.775	-0.645	-0.58	-0.91 (inactive)	0.602	-0.876	-0.862 (inactive)	-0.609	0.0957 (inactive)	-3.19 (inactive)	0.33 (inactive)	-0.95 (inactive)	0.393 (inactive)	0.785 (inactive)	1.17 (inactive)	-0.759	-0.148
COC(=O)[C@H](C)NC(=O)CCC1CC(OC(=O)NCc2ccc3c(c2)OCO3)CC2(CCCC(COC(=O)NCCc3ccccc3OC)O2)O1 (stereo not given in full)	-0.949	-0.976	-2.36	-3.53	-1.56	-1.34	0.354 (inactive)	-0.241	-0.735	0.389 (inactive)	-0.134	-0.148 (inactive)	-0.344 (inactive)	-1.07 (inactive)	0.238 (inactive)	0.0525 (inactive)	0.775 (inactive)	0.451 (inactive)	-0.229	-0.252
C[C@@H](c1ccccc1)N1C(=O)[C@H]2[C@H]3[C@H](O)[C@H](O)CC(=O)[C@H]3CC[C@H]2C1=O	0.614	0.205	0.92	0.358	-0.094	0.311	1.27 (inactive)	-0.826	1.05	0.288 (inactive)	-0.137	-0.491 (inactive)	0.162 (inactive)	-0.736 (inactive)	0.128 (inactive)	-0.218 (inactive)	0.366 (inactive)	0.53 (inactive)	0.033	0.0641
O=C1[C@H]2[C@H]3[C@H](O)[C@H](O)CC(=NOCc4ccccc4)[C@@H]3CC[C@H]2C(=O)N1c1ccc(F)cc1F	0.504	-0.23	0.688	0.635	1.13	1.51	-0.371 (inactive)	-0.261	-1.57	-1.03 (inactive)	0.0979	-0.584 (inactive)	0.253 (inactive)	-1.42 (inactive)	0.86 (inactive)	-2.15 (inactive)	-0.018 (inactive)	-0.714 (inactive)	-1.19	-0.0563
